# Bioassay records (PubChem)
# MITF inhib: inhibitors of MITF, primary screen, MITF inhibitor project, cell-based, luminescence | TRPM1 promoter luciferase, 24 h | inhibition, % (concentration not given with the values) | 37,000 tested, 0.28% active | AID 2240, 2010; in the data active means inhibition above about 85%; inconclusive means no clear call, values can overlap the other calls; inactive means below about 68%;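 further: human melanocyte line stably carrying TRPM1 promoter luciferase reporter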
# Hedgehog inh: Hedgehog pathway signaling inhibitors, primary screen, luminescence, Shh-LIGHT2 cells, Gli-luciferase | Shh-LIGHT2 Gli-luciferase reporter, 30 h | inhibition, % (no concentration beside the values) | 22,000 tested, 2.1% active;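 active means mean inhibition across valid replicates above about 65%, limit read from the data; inconclusive means mean under the limit, yet half or more replicates past it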;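 further: pathway switched on by Shh-conditioned medium diluted 1 in 25 in low serum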
# Active calls of the source: *; ? = inconclusive; / = no result given; ! = a repeat was not active. Shown is part of a subset that was picked to be rich in hits.
SMILES,MITF inhib,Hedgehog inh
O=c1[nH]c(SCc2n[nH]c(=S)n2-c2ccccc2)nc2ccccc12,-27,/
COC(=O)C1CCCN1S(=O)(=O)c1ccccc1 (stereo unspecified),-3,-8
C[C@@H]1O[C@@H](O[C@H]2[C@H](O[C@H]3CC[C@@]4(C)C(CC[C@]5(C)C4CC=C4C6CC(C)(C)CC[C@]6(C(=O)O[C@@H]6O[C@H](CO[C@@H]7O[C@H](CO)[C@@H](O[C@@H]8O[C@@H](C)[C@H](O)[C@@H](O)[C@H]8O)[C@H](O)[C@H]7O)[C@@H](O)[C@H](O)[C@H]6O)CC[C@]45C)C3(C)C)OC[C@H](O)[C@@H]2O)[C@H](O)[C@H](O)[C@H]1O (stereo partly specified),/,6
COc1ccc(C(=O)N2c3ccccc3CCc3ccccc32)cc1,25,-59
C#C[C@]1(O)CC[C@H]2[C@@H]3CCc4cc(OC)ccc4[C@H]3CC[C@@]21C,7,-36
Clc1ccc(COC(Cn2ccnc2)c2ccc(Cl)cc2Cl)c(Cl)c1 (stereo unspecified),11,65*!
COc1cccc2c1C(=O)c1c(O)c3c(c(O)c1C2=O)C[C@@](O)(C(=O)CO)C[C@@H]3O[C@H]1C[C@H](N)[C@H](O)[C@H](C)O1,71,90*
Cc1ccc(S(=O)(=O)N(C)C[C@@H]2Oc3c(NS(=O)(=O)c4c(C)noc4C)cccc3C(=O)N([C@@H](C)CO)C[C@@H]2C)cc1,-1,89*
CCCc1c(C(=O)O)c(O)cc2c1C(=O)c1c(O)cccc1C2=O,8,0
COc1cc2c(cc1OC)C1(CCCC1)CN(C(=O)c1cc(Br)ccc1OC)C2,36,-3
COC(=O)NC(Nc1ccccc1C(F)(F)F)C(=O)c1ccccc1 (stereo unspecified),3,0
CC(=O)OCC(=O)[C@@]1(O)[C@H](C)C[C@H]2[C@@H]3CCC4=CC(=O)C=C[C@]4(C)[C@@]3(F)[C@@H](O)C[C@@]21C,-47,82*
Clc1cc(Cl)cc(Oc2nc(-c3ccccc3)ns2)c1,-1,-11
COc1ccc(-n2c(=S)[nH]c3cc(C(=O)NC4CCCC(C)C4C)ccc3c2=O)c(OC)c1 (stereo unspecified),38,0
COc1cc(C(=O)N=C2C(C)=CC(=O)C=C2C)cc(OC)c1OC,3,/
CC(C)[C@@H]1NC(=O)[C@@H](Cc2c[nH]c3ccccc23)n2c1nc1ccccc1c2=O,19,-9
CCOC(=O)c1cccc(C(=O)Nc2nc3ccc(OC)cc3s2)n1,6,-2
CC12CCC(=O)C=C1CCC1(C)C2(C)CCC2(C)C(C(=O)CO)CCC21C (stereo unspecified),30,47
COc1cccc(C(=O)/C=c2\[nH]c(=O)/c(=C\c3cccs3)s2)c1,-27,-2
C[C@H](CO)N1C[C@H](C)[C@H](CN(C)S(=O)(=O)c2ccc(Cl)cc2)Oc2c(NC(=O)C3CC3)cccc2C1=O,6,98*
Cn1cnnc1S/C=C/C(=O)c1ccc(Cl)cc1,77,8
COc1cc(CO)ccc1OCC(=O)Nc1ccccc1F,-42,/
C[C@@H]1CN([C@@H](C)CO)C(=O)c2cccc(NS(=O)(=O)c3ccc(Cl)cc3)c2O[C@@H]1CN(C)C(=O)Nc1ccc(C(F)(F)F)cc1,88*,-9
COc1ccc(CC(=O)Nc2cccc(-c3nnc(-c4ccc(C)cc4)o3)c2)cc1OC,101*,/
COc1ccc(NC(=O)Nc2cccc3c2O[C@H](CN(C)S(=O)(=O)c2ccc(Cl)cc2)[C@@H](C)CN([C@H](C)CO)C3=O)cc1,-11,4
SMILES,MITF inhib,Hedgehog inh
C[C@H](CO)N1C[C@H](C)[C@H](CN(C)S(=O)(=O)c2ccc(Cl)cc2)Oc2c(NC(=O)Nc3ccc(C(F)(F)F)cc3)cccc2C1=O,10,100*
O=C(CSC1CC(=O)N(c2ccc(Cl)cc2)C1=O)Nc1ccc(Cl)cc1 (stereo unspecified),-7,/
COc1ccc(S(=O)(=O)N(C)C[C@@H]2Oc3c(NC(=O)Nc4ccc(F)cc4)cccc3C(=O)N([C@@H](C)CO)C[C@@H]2C)cc1,7,86*
CC(C)S(=O)(=O)c1csc(NC(=O)N2CCCCC2)c1Cl,0,-29
Cc1ccccc1NC(=O)COc1ccc(C)c([N+](=O)[O-])c1,0,/
CCCC(=O)Nc1ccc(N)cc1,0,/
C[C@H]1CN([C@@H](C)CO)C(=O)c2cccc(NC(=O)NC3CCCCC3)c2O[C@H]1CN(C)S(=O)(=O)c1ccc(Cl)cc1,63,112*
CC(C)S(=O)(=O)c1csc(NC(=O)Nc2cc(C(F)(F)F)cc(C(F)(F)F)c2)c1Cl,65,106*
C[C@@H]1CN([C@@H](C)CO)C(=O)c2cccc(NC(=O)Nc3ccc(F)cc3)c2O[C@@H]1CN(C)S(=O)(=O)c1ccc(F)cc1,49,-7
N#C/C(=C\Nc1cc(C(F)(F)F)cc(C(F)(F)F)c1)S(=O)(=O)c1ccccn1,20,-8
CC(C)(C)C(=O)Nc1ccc2c(c1)C(=O)C(=O)c1ccccc1-2,97*,88*
C=C1C(=O)O[C@@H]2C3O[C@]3(C)CC/C=C(/C)CC[C@@H]12 (stereo partly specified),68,67*
CC(=O)OCC(=O)[C@@]1(O)CCC2C3C[C@H](C)C4=CC(=O)C=CC4(C)C3[C@@H](O)CC21C (stereo partly specified),-14,41
COc1ccc(S(=O)(=O)Nc2ccc3c(c2)C(=O)N([C@@H](C)CO)C[C@H](C)[C@H](CN(C)Cc2ccc(Oc4ccccc4)cc2)O3)cc1,47,40
CCC(C)c1ccc(NC(=O)CSc2nc3ncccc3[nH]2)cc1 (stereo unspecified),25,/
Cc1cc(NS(=O)(=O)c2ccc(NS(=O)(=O)c3cccs3)cc2)nc(C)n1,-23,/
COc1ccc(C2=Nc3ccccc3SC(c3ccccc3)C2)cc1 (stereo unspecified),-3,80*
CCOc1ccccc1OCC(=O)Nc1cc(Cl)ccc1OC,8,/
